# Measurements taken from PubChem BioAssay (NCATS).
# Inconclusive results are not listed. Where a call stands in place of a potency, no number is given. Unmarked numbers belong to inactive results. The source made the active and inactive calls. Calls come from the whole dose curve; as a rule, active = well fitted cell-killing curve with a large enough effect; inconclusive = small, poorly fitted or top-dose-only effect, or effect the other way; inactive = no such curve, though single readings can be large or run the other way.
# Legend:
# [1] = Viability qHTS for spleen associated tyrosine kinase inhibitor (SYKi) naive MV4-11 cells (AID 1963823); conditions: MV4-11 AML viability, CellTiter-Glo luminescence, 72 h; series mostly up to 45 µM; note: nearly all actives have a fitted effect of over 40% in size
# In short: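 CellTiter-Glo luminescence, 10 min room-temperature incubation, gave viability. Cells: naive MV4-11 (500/well), treated 72 hr at 37 C, 5% CO2.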
# [2] = Viability qHTS for spleen associated tyrosine kinase inhibitor (SYKi) drug resistant MV4-11 cells (AID 1963824); conditions: SYKi-resistant MV4-11 viability, CellTiter-Glo, 72 h; series mostly up to 45 µM; note: nearly all actives have a fitted effect of over 35% in size
# In short: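 CellTiter-Glo luminescence, read 10 min after reagent addition, reports viability after a 72 hr compound exposure. Cells are an MV4-11 line made resistant to SYK inhibition, seeded at 500 per well onto compound-containing plates.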
# Potency is the fitted concentration of half-maximal effect.
SMILES,Potency [1],Potency [2],viability (% of control) [1],"viability, % of control [2]"
CCOCCn1nc(CC)c2nc(N3CCC(C(=O)O)CC3)nc(Nc3cc(C)ccn3)c21,inactive,inactive,–,–
Cc1cn(C2C[C@H](O)[C@@H](CO)O2)c(=O)[nH]c1=O (some centres not stated),inactive,inactive,–,–
CC1(CO)CCCC2(C)C1C(OC(=O)c1ccccc1)CC1C(=O)OCC12O (configuration not stated),inactive,inactive,–,–
CC(C)=CCC[C@](C)(O[C@@H]1O[C@H](CO[C@@H]2OC[C@H](O)[C@H](O)[C@H]2O)[C@@H](O)[C@H](O)[C@H]1O)[C@H]1CC[C@]2(C)[C@@H]1[C@H](O)C[C@@H]1[C@@]3(C)CC[C@H](O[C@@H]4O[C@H](CO)[C@@H](O)[C@H](O)[C@H]4O[C@@H]4O[C@H](CO)[C@@H](O)[C@H](O)[C@H]4O)C(C)(C)[C@@H]3CC[C@]12C,inactive,inactive,–,–
CC(C)=CCC/C(C)=C/CC/C(C)=C/COC1OC(COC2OCC(OC3OCC(O)C(O)C3O)C(O)C2O)C(O)C(OC2OC(C)C(OC3OC(C)C(OC4OCC(OC5OC(C)C(O)C(O)C5O)C(O)C4O)C(O)C3O)C(O)C2O)C1O (configuration not stated),–,–,70.7% [at 9.25 µM],96.7% [at 9.25 µM]
CN[C@@H]1[C@@H](O)[C@@H](O[C@@H]2[C@@H](O)[C@H](O[C@H]3O[C@@H]([C@@H](C)NC)CC[C@H]3N)[C@@H](N)C[C@H]2N)OC[C@]1(C)O,inactive,inactive,–,–
C=CC(=O)N1CCN(C(=O)CNc2cc(-c3ccccc3Cl)c(Cl)cc2OC)CC1,10.3 µM (active),11.6 µM (active),–,–
CN(C)C(=O)NC1(c2ccccc2)CCN(CCC[C@]2(c3ccc(Cl)c(Cl)c3)CCCN(C(=O)c3ccccc3)C2)CC1,2.59 µM (active),4.11 µM (active),–,–
C=C1C(=O)OC2/C=C(\CO)CC/C=C(\C=O)CC(OC(=O)CC(C)C)C12 (configuration not stated),2.27 µM (active),2.02 µM (active),–,–
O=C(OC[C@H]1O[C@@H](Oc2ccccc2COC(=O)C2(O)C=CCCC2O)[C@H](O)[C@@H](O)[C@@H]1O)c1ccccc1 (some centres not stated),inactive,inactive,–,–
CC(C)=CCC[C@](C)(O[C@@H]1O[C@H](CO)[C@@H](O)[C@H](O)[C@H]1O)[C@H]1CC[C@]2(C)[C@@H]1[C@H](O)CC1[C@@]3(C)CC[C@H](O)C(C)(C)C3[C@@H](O[C@@H]3O[C@H](CO)[C@@H](O)[C@H](O)[C@H]3O)C[C@]12C (some centres not stated),inactive,inactive,–,–
